Bioassay records from PubChem.
Compounds with a hit are over-represented: about 0.62% of the library has one in this group of screens.
IL2 activator: qHTS of IL-2 Activators | activation, % (series mostly up to about 46 µM) | AID 652025, 2013 | hit rate 0.065% among 360,000 | IL-2 activation reporter assay, cell-based qHTS; stimulated with anti-CD3/CD4/CD28 beads; in transgenic mouse T cells; in the data active = activation above about 50%; inconclusive = mostly about 30% to 49%; also: 0% is about no effect
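Quantitative HTS in unstimulated transgenic mouse T cells, with memory T cells as non-tolerant control and PMA/ionomycin as tolerance-bypass control. Compound pretreatment lasted 60 minutes before 18 h bead stimulation; EGFP/DsRed fluorescence read.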
p53 reactivation: qHTS assay for re-activators of p53 using a Luc reporter | Potency, µM (series often up to 92.2 µM), inactives show at the top dose activity change, positive = activation, usual class: activators | H1299 p53-A138V BP100-luciferase reporter, luminescence, 24 h | hit rate 0.063% among 320,000; also: potency is read from the fitted curve at half-maximal effect; % of control where 0% means no effect; nearly all actives have a fitted effect of over 45% in size
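p53-null H1299 cells stably carrying temperature-sensitive p53-A138V and a BP100-luciferase reporter were pinned with compounds (4-point, 1:5 series) and held 24 hrs at 37 deg C. Luminescence was read 10 min after detection reagent.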
Epigenetic derep: Quantitative High-Throughput Screen for Regulators of Epigenetic Control; murine LDR cells, GFP reporter derepression, 30 h; Potency, µM (highest dose often 53.9 µM), for inactives: at the top dose GFP activation, actives largely listed as activators; hit rate 0.2% among 280,000; also: potency is read from the fitted curve at half-maximal effect; % of control where 0% means no effect; nearly all actives have a fitted effect of over 60% in size
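In this reporter-derepression format, murine cells bearing a silenced integrated CMV-GFP locus incubate with test compound (30 h, 37 C), then are washed and imaged; fluorescent objects of 20–120 um count as induced cells.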
uPA generation: qHTS for Inhibitors of Cell Surface uPA Generation | cell surface uPA generation assay, qHTS | Potency, µM (top dose mostly 38.3 µM), for the others: at the highest dose activity change, negative = inhibition, usual class: inhibitors | hit rate 0.31% among 330,000; active = well fitted inhibition curve with a large enough effect; inconclusive = small, poorly fitted or top-dose-only effect; inactive = no such curve, though single readings can be large or run the other way; tested in mouse RAW 264.7 cells; also: potency is read from the fitted curve at half-maximal effect; % is scaled to controls: 0 for no effect and ±100 for the full control effect; nearly all actives have a fitted effect of over 55% in size
PINK1 modulator: A Quantitative High throughput Screen to Identify Chemical Modulators of PINK1 Expression | hit rate 0.2% among 410,000 | Potency, µM (top dose mostly 76.6 µM), inactives show at the highest dose activation (PINK1 increase), hits mostly activators | PINK1 immunofluorescence, high-content cytometry, 24 h | AID 624263, 2012; active = well fitted activation curve with a large enough effect; inconclusive = small, poorly fitted or top-dose-only effect; cell line not stated here; also: potency is read from the fitted curve at half-maximal effect; % of control where 0% means no effect; nearly all actives have a fitted effect of over 65% in size
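PINK1 protein, normally rapidly degraded, was detected by immunofluorescence after 24 hour compound treatment of a stable cell line. Titration data (5 concentrations) came from laser-scanning cytometry, with CCCP-treated wells as controls.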
miR-21 act: qHTS Assay for Modulators of miRNAs and/orActivators of miR-21; HeLa miR-21 FLuc reporter, luciferase, 48 h; Potency, µM (doses to about 38.3 µM), inactives show top-dose activity change, positive = activation, usual class: activators; 340,000 tested, under 10 active;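 also: % of control where 0% means no effect; miR-21 action dims this reporter so a rising signal means less miR-21 action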
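Luminescence from a firefly luciferase reporter carrying a miR-21 binding site downstream, stably expressed under a CMV promoter in HeLa cells that make miR-21 endogenously, reports miRNA modulation after 48 h compound exposure up to approximately 40uM final.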
Parental c127i: Parental Cell Counter Screen Assay for Epigenetic Modulators: Hit Validation | AID 493065, 2011 | shares compounds with Epigenetic derep | Potency, µM, for inactives: top-dose fluorescent cell count, hits mostly activators | hit rate 20% among 60 | mouse c127i parental cells, fluorescent cell count, 30 h
An asterisk follows results filed as active; ? = inconclusive; . = no result given. Unless noted, calls follow the shape of the dose curve; as a rule, active = well fitted curve in the direction sought with a large enough effect; inconclusive = small, poorly fitted or top-dose-only effect, or another doubt; inactive = no such curve, though single readings can be large; an effect the other way counts as inactive or inconclusive.

SMILES	IL2 activator	p53 reactivation	Epigenetic derep	uPA generation	PINK1 modulator	miR-21 act	others
Cc1ccc(N2C(=O)NC(=O)/C(=C/C=C/c3ccco3)C2=O)cc1	1	-48%	1%	-14%	-3%	17%
N#Cc1cc(NC(=O)c2ccc(Cl)cc2)ccc1Sc1ccccc1	-1	.	.	.	25µM*	.
COc1ccc2c3c1OC1C(=O)CC[C@@]4(O)[C@@H](C2)N(C)CC[C@]314 (some centres undefined)	-1	-26%	.	6.3µM*	0%	.
CN1CCc2c(C#N)c(Cl)nc(Cl)c2C1	2	?	5%	11µM*	4%	-7%
O=[N+]([O-])c1ccc(NCc2ccc(Cl)cc2)c2ccncc12	0	1%	.	3%	5%	1%
Nc1ccc2ccc3cccc[n+]3c2c1	6	.	.	-2%	3%	4%
O=C1CC[C@]2(O)C3Cc4ccc(O)c5c4C2(CCN3CC2CC2)C1O5 (some centres undefined)	.	.	-1%	.	.	.
Cc1ccc(-c2cc(-c3ccccc3)cc(-c3ccccc3)[n+]2-c2ccccc2)cc1	-1	-24%	.	10µM*	?	.
O=[N+]([O-])c1ccc(NCc2ccccc2)c2nonc12	-5	-2%	22µM*	-2%	40µM*	0%
COc1cc2c(cc1O)[C@@H]1Cc3ccc(OC)c(O)c3CN1CC2	0	-15%	.	4.5µM*	8%	.
CCN1CCN(c2ccc(NC(C)=O)cc2Cl)CC1	1	-1%	-11%	-2%	1%	-4%
COc1ccc2[nH]c3c(c2c1)CCN1C(=O)C(CC(=O)NCc2ccco2)C[C@H](C(=O)N(C(C)C)C(C)C)[C@@]31C (some centres undefined)	-1	-8%	.	?	1%	.
CCN(CC)C(=O)[C@H]1C[C@H](CC(=O)NCc2ccc(OC)c(OC)c2)C(=O)N2CCc3c([nH]c4ccc(Cl)cc34)[C@]12C	0	-8%	.	10µM*	2%	.
COc1ccc(O)c(/C=N/NC(=S)Nc2cccnc2)c1	0	-1%	1%	11µM*	0%	4%
O=c1[nH]c(=O)n(-c2ccc(F)cc2)c(O)c1C=Nc1ccccc1N1CCCC1	3	3%	7%	2%	35µM*	-4%
CCN(CC)c1ccc2c(c1)oc(=O)c1c(Cl)cc(=O)oc12	-1	-54%	8.9µM*	-8%	0%	-4%	Parental c127i=32µM*
O=C(CN1CCOCC1)c1ccc2ccccc2c1	.	.	.	.	0%	.
Cc1cc(SCc2sc(-c3ccc(C(F)(F)F)c(F)c3)nc2C)ccc1OCC(=O)O	.	.	0%	.	.	.
c1cncc(CNc2cc(-c3ccc4c(c3)OCO4)ncn2)c1	.	.	?	.	2%	.
CCCCC/C=C\C/C=C\C/C=C\C/C=C\CCCC(=O)N[C@H](C)CO	.	.	-1%	.	.	.
COc1ccc(CN2Cc3cnnn3-c3ccccc3C2C#N)cc1 (centres undefined)	-1	.	.	5.6µM*	-2%	.
Cc1ccc(Nc2nc(N)nc(CCl)n2)c(C)c1	-5	2%	-1%	4µM*	-4%	?
COc1ccc(-c2nc(CSCC(=O)N3CCN(c4ccc(F)cc4)CC3)c(C)o2)cc1	.	.	0%	.	0%	?
N#CC1c2ccccc2-n2nncc2CN1Cc1cc(Cl)cc(Cl)c1 (centres undefined)	-1	.	.	4.5µM*	4%	.
CCOC(=O)c1ccc(-[n+]2c(-c3ccccc3)cc(-c3ccccc3)cc2-c2ccccc2)cc1	-1	-6%	.	?	?	.
SMILES	IL2 activator	p53 reactivation	Epigenetic derep	uPA generation	PINK1 modulator	miR-21 act	others
Cc1c(P(=S)(c2ccccc2)c2ccccc2)[n+]2ccccc2n1CCc1ccccc1	-1	.	.	.	25µM*	.
CCc1ccc(N2C(=O)NC(=O)/C(=C\C=C\c3ccco3)C2=O)cc1	0	-15%	?	8.9µM*	0%	6%
CCOC(=O)c1cccc(-[n+]2c(-c3ccccc3)cc(-c3ccccc3)cc2-c2ccccc2)c1	-1	-7%	.	?	25µM*	.
CCCC[C@@H](C)[C@@H](OC(=O)C[C@@H](CC(=O)O)C(=O)O)[C@H](C[C@@H](C)C[C@H](O)CCCC[C@@H](O)C[C@H](O)[C@H](C)N)OC(=O)C[C@H](CC(=O)O)C(=O)O	.	.	2%	.	.	.
O=c1c2ccccc2nc(/C=C/c2ccc([N+](=O)[O-])o2)n1-c1ccc(O)cc1	?	-11%	2%	-16%	40µM*	?
O=C(Nc1ccc(Cl)cc1)Nc1ccc(Cl)c(Cl)c1	-1	28µM*	.	?	?	.
COc1ccc(OC)c(N=Cc2c(O)n(Cc3ccccc3)c(=S)[nH]c2=O)c1	80*	-2%	?	4%	35µM*	3%
Cc1[nH]n(-c2ccccc2)c(=O)c1C(c1ccc([N+](=O)[O-])cc1)c1c(C)[nH]n(-c2ccccc2)c1=O	20	2%	-1%	?	40µM*	1%
FC(F)(F)c1cnc(NNC(=S)Nc2cccnc2)c(Cl)c1	-1	-1%	3%	?	0%	23%
C=C1[C@@H](O)[C@H](Cc2ccccc2)N(Cc2ccccc2Br)S1(=O)=O	-1	.	.	10µM*	-2%	.
C[n+]1c(-c2ccccc2)c2cc(N)ccc2c2ccc(N)cc21	2	.	.	7.1µM*	-1%	?
CCN(CC)c1ncnc2c1ncn2[C@@H]1O[C@@H](COP(=O)(O)OP(=O)(O)C(Br)(Br)P(=O)(O)O)[C@H](O)[C@H]1O	.	.	0%	.	.	.
N#CC(=Cc1ccc(O)c(O)c1)C(N)=S	.	.	1%	.	.	.
C=CCN1C[C@H](C)N([C@H](c2ccc(C(=O)N(CC)CC)cc2)c2cccc(O)c2)C[C@H]1C	.	.	2%	.	.	.
COc1cc2c(c(OC)c1OC)-c1ccc(O)c(=O)cc1[C@@H](NC(C)=O)CC2	1	18%	0%	8.9µM*	9%	.
Cc1ccc(-c2cc(-c3ccc(C)cc3)[n+](-c3ccccc3)c(-c3ccc(C)cc3)c2)cc1	-1	-16%	.	?	-1%	.
CC[n+]1ccccc1/C=C/c1ccc(N(C)C)cc1	7	-2%	16µM*	?	?	?
CN1Cc2cnnn2-c2ccccc2C1C#N (centres undefined)	0	.	.	?	0%	.
